# ALDH1A1 inh = ALDH1A1 (human) enzyme inhibition; Purified ALDH1A1, NADH fluorescence, propionaldehyde substrate; 220,000 tested, 7.3% active; Potency, µM (doses to about 75.3 µM), for the others: at the highest dose activity, negative = inhibition, hits mostly inhibitors;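 also: potency is read from the fitted curve at half-maximal effect; plate controls were no enzyme wells and a reference inhibitor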
# IMPase Li inh = cell-permeable IMPase inhibitors with lithium potentiation; AID 1457; CHO-M1 cells, IP1 TR-FRET (IP-One), carbachol + lithium; Potency, µM (series often up to 59.4 µM), without a hit: at the highest dose activity, negative = IMPase inhibition, hits mostly inhibitors; 210,000 tested, 0.35% active; active = well fitted curve in the direction sought with a large enough effect; inconclusive = small, poorly fitted or top-dose-only effect, or another doubt; inactive = no such curve, though single readings can be large; an effect the other way counts as inactive or inconclusive;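 also: IP1 builds up when IMPase is blocked and the TR-FRET signal falls; potency is read from the fitted curve at half-maximal effect; plate controls were basal vehicle for no effect and high inhibitor control for full effect; nearly all actives have a fitted effect of over 50% in size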
#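 CHO cells stably expressing M1 receptor (2000/well, cultured 16–30 h) treated 30 min at 37C with compound plus low lithium. Cytosolic IP1 by TR-FRET (665/620 ratio and 620 channel) after 10 min lysis; AC50 by Hill fit.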
# HPGD inh = inhibitors of human 15-hydroxyprostaglandin dehydrogenase (HPGD) | purified HPGD, NADH fluorescence kinetic, PGE2 substrate | P15428 | Potency, µM, for inactives: at the highest dose activity change, negative = inhibition, hits mostly inhibitors | 150,000 tested, 4.3% active; also: potency is read from the fitted curve at half-maximal effect
# Target sequence (P15428 whole entry, looked up): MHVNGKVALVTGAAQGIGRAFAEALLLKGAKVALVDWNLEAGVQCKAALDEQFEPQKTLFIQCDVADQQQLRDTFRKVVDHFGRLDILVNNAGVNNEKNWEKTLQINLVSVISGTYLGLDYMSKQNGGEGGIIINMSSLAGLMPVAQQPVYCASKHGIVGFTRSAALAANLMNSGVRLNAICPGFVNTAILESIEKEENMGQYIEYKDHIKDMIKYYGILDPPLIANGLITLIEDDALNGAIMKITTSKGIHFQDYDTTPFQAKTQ
#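 NADH formation kinetics: reaction with 30 uM PGE2 and 1 mM NAD+ (final), 20 nM enzyme, Tris-HCl pH 8 with Tween 20, after 15 min compound preincubation at room temperature. Fluorescence change, last versus first of five reads.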
# PNC assembly inh = blocks assembly of the perinucleolar compartment. PC3M PTB-GFP, PNC prevalence imaging, 16 h; hits give low values. activity change (PNC), negative = inhibition, % at 10 µM. 140,000 tested, 3.1% active. AID 2417;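 active = readout at or below -70, meaning at least 70% loss of cells showing the perinucleolar compartment, a nuclear body marking cancer cells; inconclusive = readout between -30 and a set limit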;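 also: plate controls were DMSO wells for no effect and camptothecin positive control wells for full effect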
#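 PC3M cells stably expressing PTB-GFP, 750–1000 cells/well, treated 16 h at 37 °C with compound (23 nl of library stock), in duplicate. After paraformaldehyde fixation and Hoechst stain, imaged at 20x; PNC prevalence scored by image analysis.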
# IMPase inh = membrane-permeable compound that blocks inositol monophosphatase; P97697; CHO-M1 cells, IP1 accumulation, HTRF TR-FRET ratio; inhibition (IP1 accumulation), % at 46.1 µM; 120,000 tested, under 10 active; active = well fitted curve in the direction sought with a large enough effect in the signal ratio, not every such curve was filed as active; inconclusive = small, poorly fitted or top-dose-only effect, or a change in a side signal; inactive = no such curve, though single readings can be large or run the other way; the % refers to the signal ratio;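 also: cells stimulated with carbachol in lithium chloride buffer; plate controls were DMSO basal wells for no effect and reference inhibitor wells for full effect; higher means more IMPase inhibition seen as more IP1 and lower FRET ratio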
# Target sequence (P97697 whole entry, looked up): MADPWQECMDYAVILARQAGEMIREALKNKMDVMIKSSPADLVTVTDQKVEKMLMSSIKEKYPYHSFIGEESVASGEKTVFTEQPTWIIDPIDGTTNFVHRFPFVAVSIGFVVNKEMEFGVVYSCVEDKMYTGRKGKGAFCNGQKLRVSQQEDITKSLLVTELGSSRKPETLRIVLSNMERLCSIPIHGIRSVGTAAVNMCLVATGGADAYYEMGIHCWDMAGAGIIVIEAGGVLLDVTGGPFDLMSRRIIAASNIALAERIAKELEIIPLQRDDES
#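 CHO-M1 cells (CHO stably expressing M1 receptor), compound up to 46 uM final, stimulated with carbachol (50 uM as added) in buffer with 50mM LiCl, pH 7.4, 30 min at 37C. Cytosolic IP1 read by TR-FRET; AC50 from Hill fits.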
# NPSR antag = blocks cAMP signaling of the human neuropeptide S receptor | 220,000 tested, 1% active | CHO-NPSR cells, cAMP TR-FRET, antagonist mode | Potency, µM (doses to about 38.3 µM), for the others: at the highest dose activity change, negative = inhibition, most hits filed as inhibitors | Q6W5P4; active = well fitted curve in the direction sought with a large enough effect; inconclusive = small, poorly fitted or top-dose-only effect, or another doubt; inactive = no such curve, though single readings can be large; an effect the other way counts as inactive or inconclusive; also: potency is read from the fitted curve at half-maximal effect; nearly all actives have a fitted effect of over 50% in size
# Starred values were filed as active, the others as inactive; u = inconclusive; x = no result given; ! = a repeat was not active; [ ] = dose if it differs, or a comment. The list is not random: actives were taken first. Their share in the collection is about 11%. Unless noted, calls follow the shape of the dose curve; as a rule, active = well fitted inhibition curve with a large enough effect (not every such curve was filed as active); inconclusive = small, poorly fitted or top-dose-only effect, or another doubt; inactive = no such curve, though single readings can be large or run the other way. Unless noted, % is scaled to controls: 0 for no effect and ±100 for the full control effect.
SMILES,ALDH1A1 inh,IMPase Li inh,HPGD inh,PNC assembly inh,IMPase inh,NPSR antag
O=S1(=O)CCN2C=Nc3sc4c(c3C2=N1)CCCC4,8.9µM*,-15%[38.3 µM],-24%,-6,-4,-8%[46.1 µM]
Cc1sc2nc(CSCC(=O)Nc3ccc(N4CCOCC4)cc3)[nH]c(=O)c2c1C,11µM*,x,x,x,x,-25%
Cc1nnc(SCC(=O)NC2CCS(=O)(=O)C2)n1-c1ccccc1 (configuration not stated),12%,-6%,x,x,x,4%
CC1(C)CCC[C@]2(C)C3CC(=O)O[C@@]3(C)CC[C@H]12 (some centres not stated),20µM*,10%,-1%,x,-2,x
CCC1(C)Cc2ccccc2C(=O)N1 (configuration not stated),x,x,x,x,x,12%
COc1cc(S(=O)(=O)N2CCN(c3ccccc3F)CC2)c(OC)cc1Cl,25µM*,12%,-2%,-14,6,-25%[46.1 µM]
CCOC(=O)c1c(C)[nH]c(C2=NNC(=NC3CC3)SC2)c1C,18µM*,17%,x,x,x,22%
COc1cc(/C=N/NC(=O)CN2CCOCC2)ccc1OCc1ccccc1,-3%,14%,-15%,u,x,6%
CC1=NN(Cc2ccccc2)C(=O)C1C(c1ccccc1)C(C#N)C#N (configuration not stated),u,-2%[38.3 µM],32µM*,102,12,8%[46.1 µM]
COc1ccccc1C(=O)NCc1ccc(-c2nc3ccccc3s2)cc1,u,7%,18µM*,u,x,-5%
CCN1C(=O)C(O)(C2COC(C)(C)CC2=O)c2ccccc21 (configuration not stated),u,-4%[38.3 µM],-6%,32,4,-9%[46.1 µM]
CCOC(=O)Cn1c(Br)nc2c1c(=O)[nH]c(=O)n2C,4%,23%[38.3 µM],-4%,52,-1,-4%[46.1 µM]
COc1ccc(Cl)cc1NC(=O)CN1CCc2ccccc21,7.9µM*,x,x,x,x,45%
Cc1[nH]n(C2=NCCS2)c(=O)c1N=Nc1cccc(C(F)(F)F)c1,4%,-3%,x,x,x,-35%
O=C(CNC(=O)c1ccccc1C(=O)O)c1ccccc1,25µM*,-5%[38.3 µM],-6%,22,-8,7%[46.1 µM]
COc1ccc(N(CC(=O)NCCSC2CCCCC2)S(C)(=O)=O)c(OC)c1,14µM*,68%[38.3 µM],22µM*,u,8,6%[46.1 µM]
S=c1[nH]nc(-c2ccc3ccccc3n2)n1-c1cc(Cl)cc(Cl)c1,u,10µM*,u,-17,-20,-58%
CCOC(=O)c1sc(NC(=O)c2cccc(S(=O)(=O)N(CC)CC)c2)cc1C,12%,29%[38.3 µM],11%,-8,2,-2%[46.1 µM]
CN(C)N1C(N)=C(C#N)C(c2cccs2)C2=C1CCCC2=O (configuration not stated),u,-4%,x,x,x,6%
Cc1cccc(C)c1NC(=O)N1C2CCCC1CC(NC(=O)C(C)(C)C)C2 (configuration not stated),15%,-1%[38.3 µM],-2%,-96*,13,-2%[46.1 µM]
COC(=O)[C@@H](NC(=O)Nc1ccc(OC(F)(F)F)cc1)C(C)C,u,-2%[38.3 µM],28µM*,0,-9,4%[46.1 µM]
CCN(CC)c1ccc(NC(=O)CSc2ccsc2[N+](=O)[O-])c(C)c1,15µM*,32%,13µM*,2,x,-4%
COc1ccc(N2C3=C(CC4=C2CCCC4=O)C(=O)CCC3)cc1,u,8%,u,26,1,-29%
CC(C)(C)n1nnnc1C(c1cccc(C#N)c1)N1CCCCCC1 (configuration not stated),u,-1%[38.3 µM],0%,76,-9,-29%[46.1 µM]
O=C(O)Cc1cn(-c2ccccc2)nc1-c1ccccc1,u,2%,x,x,x,-6%
SMILES,ALDH1A1 inh,IMPase Li inh,HPGD inh,PNC assembly inh,IMPase inh,NPSR antag
COc1ccc2c(c1OC)C(=O)OC2Nc1ncc(Br)cc1Br (configuration not stated),14%,-4%[38.3 µM],2%,32,-9,-2%[46.1 µM]
COc1ccc(-c2nn3c(C4CCCCC4)nnc3s2)cc1OC,13µM*,31%[38.3 µM],u,25,9,-7%[46.1 µM]
Cc1cc(C)n2nc(SCc3nnc(SCc4ccccc4C)s3)nc2n1,13%,17%[38.3 µM],25µM*,u,1,-14%[46.1 µM]
COc1ccc(NC(=O)C=C(C)C)cc1Cl,-9%,-21%[38.3 µM],18µM*,32,24,u
COc1cccc(NC(=O)Cc2nnc(SCCOc3ccccc3)n2C)c1,-11%,23%[38.3 µM],-3%,8,4,-12%[46.1 µM]
O=C(c1ccc(COc2c(F)c(F)c(F)c(F)c2F)o1)N1CCOCC1,-8%,8%[38.3 µM],-6%,u,-5,-5%[46.1 µM]
Cc1cc(NS(=O)(=O)N(C)C)ccc1C(C)C,u,25%[38.3 µM],16µM*,21,-4,-10%[46.1 µM]
COc1ccc2oc(=N)c(C(=O)Nc3ccccc3)cc2c1,8%,8%[38.3 µM],-12%,-83*,-7,-10%[46.1 µM]
CCS(=O)(=O)c1ccc2c(c1)NC(=O)C(CCCl)O2 (configuration not stated),-17%,-5%,x,x,x,11%
CCCC(=O)Nc1ccc2c(c1)C(=O)N(CCC(=O)O)C2=O,u,-18%[38.3 µM],u,32,-5,-6%[46.1 µM]
c1ccc(-c2nc(CSc3n[nH]c(-c4cccs4)n3)cs2)cc1,u,5%[38.3 µM],4µM*,u,1,-7%[46.1 µM]
Cc1nc2c(sc3nc4c(cc32)COC(C)(C)C4)c(=O)n1Cc1ccccc1,u,28%[38.3 µM],-16%,-19,-3,u
COc1cc(OC)c(C(=O)COc2ncnc3ccccc23)c(OC)c1,16µM*,-27%[38.3 µM],-2%,u,-1,-2%[46.1 µM]
O=C(CCNS(=O)(=O)c1cccc2nsnc12)NCCC1=CCCCC1,u,1%[38.3 µM],3%,6,-6,-19%[46.1 µM]
O=C(c1ccncc1)N1CCN(C(=O)c2ccco2)CC1,-3%,12%[38.3 µM],-15%,-4,14,-6%[46.1 µM]
Cc1nc(-c2ccc(C(=O)N3CCCC3)cc2)cs1,25µM*,7%,x,x,x,-18%
CC(/C=N/NC(=O)CSc1ccccn1)=C\c1ccc(C(C)C)cc1,25µM*,20%,-28%,6,x,-24%
COC(c1ccccc1)C(C)C(OC)C(C)C(OC)C(C)C(C)=O (configuration not stated),5%[13.5 µM],x,x,x,x,x
N#CCSc1nc2ccccc2c(=O)n1CCCC(=O)NCC1CCCO1 (configuration not stated),28µM*,9%,x,x,x,4%
O=C(O)CCC(=O)NC1CCCCC1,-8%,21%[38.3 µM],-4%,-12,0,-7%[46.1 µM]
COc1ccc(NC(=S)NCc2ccc(S(N)(=O)=O)cc2)c(OC)c1,u,5%,14µM*,-4,3,22%

# Screens as filed in PubChem BioAssay.
